Screens as filed in PubChem BioAssay.
mTORC1 inh: Acumen qHTS Assay for Inhibitors of the mTORC1 Signaling Pathway in MEF (Tsc2-/-, p53-/-) Cells: Sytravon; Tsc2-/- p53-/- MEF, phospho-rpS6 immunofluorescence/PI, 24 h; actives 0.78% (n = 44,000); AID 493208, 2011; Potency, µM (series often up to 38.3 µM), usual class: inhibitors; note: nearly all actives have a fitted effect of over 50% in size
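Tsc2-/-, p53-/- mouse embryonic fibroblasts (empty-vector line) exposed to compound 24 hrs at 37 C, fixed, immunostained for phospho-rpS6 and counterstained with propidium iodide. Acumen laser scanning gives % positive cells from Alexa 488/PI ratio, thresholded using 7.5 nM rapamycin; PI count gives viability.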
S16 F2sN tox: Cell viability qHTS assay in S16 Pmp22-F2sN cells; S16 Pmp22-F2sN Schwann cells viability, CellTiter-Glo, 24 h; Potency, µM (highest dose often 57.5 µM), most hits filed as cytotoxic; actives 0.48% (n = 43,000); note: nearly all actives have a fitted effect of over 65% in size
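Used to flag compounds lowering reporter output through toxicity, this quantitative HTS measures ATP-based CellTiter-Glo luminescence in S16 Pmp22-F2sN Schwann cells after 24 h compound exposure at 37C.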
p53null 39C tox: qHTS Screen for Compounds that Selectively Target Cancer Cells with p53 Mutations: Cytotoxicity of p53 Null Cells at the Nonpermissive Temperature. actives 0.97% (n = 55,000). AID 904, 2007. Potency, µM (highest dose often 46.1 µM), hits mostly cytotoxic. H1299 p53-null (neo) cells, 39C, ATPlite viability, 24 h; note: nearly all actives have a fitted effect of over 50% in size
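H1299 lung cancer cells, p53-null (H1299-neo) or expressing p53 A138V (H1299-p53A138V), were plated overnight at 37C, then exposed to compounds at up to 46 uM for 24 hr at 39C. Viability was read by ATP-based luminescence.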
SKOV3 invasion: Primary qHTS assay for Inhibitors of ovarian cancer metastasis using an organotypic tumor microenvironment (TME) model. SKOV3ip1-GFP adhesion/invasion on 3D omental model, fluorescence. Potency, µM (doses to about 45.8 µM), actives largely listed as inhibitors. actives 0.1% (n = 46,000); note: nearly all actives have a fitted effect of over 65% in size
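Primary human omental fibroblast/mesothelial 3D culture pre-formed 48 h. SKOV3ip1-GFP cells added with compounds (0.36-46 umol/L), incubated 2 h RT/16 h 37 C, fixed; GFP cells quantified at 488/509 nm.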
p53null 32C tox: qHTS Screen for Compounds that Selectively Target Cancer Cells with p53 Mutations: Cytotoxicity of p53 Null Cells at the Permissive Temperature | H1299-neo p53 null cells, ATP luminescence, 24 h, 32C | Potency, µM (series often up to 46.1 µM), hits mostly cytotoxic | actives 0.62% (n = 55,000) | AID 903, 2007; note: nearly all actives have a fitted effect of over 55% in size
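AC50 values derive from Hill modelling of qHTS concentration-response data (up to 46 uM) in H1299-neo cells. Cells were treated 24 h at 32C following overnight attachment at 37C; viability was read as cellular ATP.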
PMP22 txn prim: Cell-based coincidence reporter assay to measure PMP22 gene transcription in S16 Pmp22-F2sN cells - Primary screen; actives 2% (n = 43,000); Potency, µM (doses to about 57.5 µM), hits mostly inhibitors; S16 Pmp22-F2sN Schwann cells (luciferase reporters placed in the Pmp22 gene), FLuc/NLuc coincidence luminescence, 24 h; active = clear falling dose curves in both reporters; inconclusive = both reporters move, but less clearly or upward; inactive = either reporter flat; the % is the NLuc reporter signal
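S16 Schwann cells carrying FLuc/NLuc coincidence reporter in the Pmp22 3' UTR treated with compound 24 h at 37C; FLuc then NLuc luminescence read sequentially by dual-luciferase reagents.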
NLuc saturating: Biochemical NLuc saturation counterscreen for small molecule modulators of PMP22 gene expression - Nano-Glo assay | shares compounds with PMP22 txn prim | Secreted NLuc enzyme (filtered S16 cell medium), Nano-Glo luminescence | Potency, µM (titrated, usually from 57.5 µM), actives largely listed as inhibitors | actives 4% (n = 690)
NLuc Km counter: Biochemical coelenterazine-based NLuc counterscreen for small molecule modulators of PMP22 gene expression - Km assay; shares compounds with PMP22 txn prim; secreted NLuc enzyme, coelenterazine luminescence, Km conditions; Potency, µM (highest dose often 57.5 µM), most hits filed as inhibitors; actives 5% (n = 690)
FLuc ctr PMP22: Biochemical FLuc counterscreen for small molecule modulators of PMP22 gene expression. AID 1508640, 2021. 690 tested, under 10 active. Potency, µM (doses to about 57.5 µM), actives largely listed as inhibitors. shares compounds with PMP22 txn prim. purified P. pyralis FLuc, luminescence, 10 min
Target sequence (P08659 whole entry, looked up): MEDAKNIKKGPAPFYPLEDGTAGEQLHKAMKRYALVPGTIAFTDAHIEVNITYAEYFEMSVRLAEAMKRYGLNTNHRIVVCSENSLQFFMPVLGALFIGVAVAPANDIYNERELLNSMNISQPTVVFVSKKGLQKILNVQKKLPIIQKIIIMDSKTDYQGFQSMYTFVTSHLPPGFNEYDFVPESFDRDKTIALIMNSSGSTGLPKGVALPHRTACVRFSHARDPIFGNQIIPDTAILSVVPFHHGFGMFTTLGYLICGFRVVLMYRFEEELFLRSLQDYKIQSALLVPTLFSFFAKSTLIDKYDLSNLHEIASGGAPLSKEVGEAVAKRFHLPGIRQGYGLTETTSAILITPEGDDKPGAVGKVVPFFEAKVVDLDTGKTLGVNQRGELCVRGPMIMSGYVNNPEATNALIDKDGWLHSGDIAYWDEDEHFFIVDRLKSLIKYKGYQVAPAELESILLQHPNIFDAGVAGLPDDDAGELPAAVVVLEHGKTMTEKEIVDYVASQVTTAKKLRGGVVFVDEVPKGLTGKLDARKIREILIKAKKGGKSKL
S16 viab conf: Cell viability qHTS assay in S16 Pmp22-F2sN cells - Confirmatory screen; shares compounds with PMP22 txn prim; S16 Schwann cells viability, CellTiter-Glo ATP luminescence, 24 h; Potency, µM (doses to about 57.5 µM), hits mostly cytotoxic; actives 7% (n = 690)
PMP22 txn conf: Cell-based coincidence reporter assay to measure PMP22 gene transcription in S16 Pmp22-F2sN cells - Confirmatory screen. shares compounds with PMP22 txn prim. S16 Schwann cells Pmp22-F2sN, dual luciferase, 24 h. Potency, µM (doses to about 57.5 µM), most hits filed as inhibitors. actives 22% (n = 690). AID 1508646, 2021; active = clear falling dose curves in both reporters; inconclusive = both reporters move, but less clearly or upward; inactive = either reporter flat; the % is the FLuc reporter signal
PMP22 HiBiT cnf: Cell-based HiBiT reporter assay to measure PMP22 protein expression in S16 Pmp22-HiBiT cells - Confirmatory screen; S16 Schwann cells Pmp22-HiBiT, luminescence, 48 h; shares compounds with PMP22 txn prim; AID 1508647, 2021; Potency, µM (titrated, usually from 27.9 µM), usual class: inhibitors; 95 tested, under 10 active
Target sequence (P25094 whole entry, looked up): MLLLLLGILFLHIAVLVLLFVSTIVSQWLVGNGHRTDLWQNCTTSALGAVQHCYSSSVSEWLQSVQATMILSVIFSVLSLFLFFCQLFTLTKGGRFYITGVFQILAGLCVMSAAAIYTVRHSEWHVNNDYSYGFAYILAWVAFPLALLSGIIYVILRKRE
Of the large screens only hits and unclear results are named; the others gave an inactive call (follow-up assays come after a bar, where shown). In the library only some 3.1% were active in any assay of this set; here they are far more common. Unless noted, calls come from the whole dose curve; as a rule, active = well fitted curve in the direction sought with a large enough effect; inconclusive = small, poorly fitted or top-dose-only effect, or another doubt; inactive = no such curve, though single readings can be large; an effect the other way counts as inactive or inconclusive.

Cn1cc(-c2[nH]c3cc(NC(=O)[C@H](N)C4CCCCC4)cc4c3c2C=NNC4=O)cn1	none (no result: mTORC1 inh, S16 F2sN tox, p53null 39C tox, p53null 32C tox, PMP22 txn prim)
CCOCCCn1c(=N)c(C(=O)NCC2CCCO2)cc2c(=O)n3cccc(C)c3nc21 (configuration not stated)	PMP22 txn prim 16.3µM | NLuc saturating inactive | NLuc Km counter inactive | FLuc ctr PMP22 inactive | S16 viab conf inactive | PMP22 txn conf inconclusive
CCCSc1ncc(Cl)c(C(=O)Nc2sc3c(c2C(=O)NCC)CCCC3)n1	PMP22 txn prim 5.15µM | NLuc saturating inactive | NLuc Km counter inactive | FLuc ctr PMP22 inactive | S16 viab conf inactive | PMP22 txn conf inconclusive
COc1cc(-c2nc(SCC(=O)Nc3ccc4c(c3)OCO4)c(-c3ccccc3)[nH]2)cc(OC)c1OC	S16 F2sN tox inconclusive, p53null 39C tox inconclusive, SKOV3 invasion inconclusive
Cc1ccc(NC(=O)N2CCc3cc(S(=O)(=O)N4CCC(C)CC4)ccc32)cc1F	PMP22 txn prim 8.91µM | NLuc saturating inactive | NLuc Km counter inactive | FLuc ctr PMP22 inactive | S16 viab conf inconclusive | PMP22 txn conf 14.5µM | PMP22 HiBiT cnf inactive
COC(=O)c1ccccc1NC(=O)CCS(=O)(=O)c1nc(-c2ccc3c(c2)OCO3)cc(C(F)(F)F)n1	p53null 39C tox inconclusive, PMP22 txn prim 14µM | NLuc saturating inactive | NLuc Km counter inactive | FLuc ctr PMP22 inactive | S16 viab conf inactive | PMP22 txn conf 19µM
Cc1ccnc(NC(c2cccc(O)c2)c2ccc3ccc(C)nc3c2O)c1 (configuration not stated)	mTORC1 inh inconclusive, PMP22 txn prim inconclusive
COc1ccc(-n2nc3c(N4CCC(C(=O)NCCc5ccccc5)CC4)nnc(C)c3c2C)cc1	none
O=C(Nc1cccc2c(=O)cc(-c3nn[nH]n3)oc12)c1ccc(OCCCCc2ccccc2)cc1	none (no result: mTORC1 inh, S16 F2sN tox, p53null 39C tox, p53null 32C tox, PMP22 txn prim)
COc1ccc(CN2CCN(Cc3cc(=O)oc4cc(C)ccc34)CC2)c(OC)c1OC	mTORC1 inh inconclusive, S16 F2sN tox inconclusive, p53null 39C tox inconclusive, PMP22 txn prim 17µM | NLuc saturating inactive | NLuc Km counter inactive | FLuc ctr PMP22 inactive | S16 viab conf inactive | PMP22 txn conf inactive
COc1ccc(Br)c2c1-c1nc(NC(=O)c3cccc(C)c3)sc1C2	PMP22 txn prim 11µM | NLuc saturating inconclusive | NLuc Km counter inactive | FLuc ctr PMP22 inactive | S16 viab conf inactive | PMP22 txn conf inconclusive | PMP22 HiBiT cnf inactive
O=C(C=CC#Cc1cccc(NS(=O)(=O)c2ccccc2)c1)NO	none (no result: mTORC1 inh, S16 F2sN tox, p53null 39C tox, p53null 32C tox, PMP22 txn prim)
CCc1ccccc1-n1nnc(-c2nc(-c3ccccc3F)no2)c1C	p53null 32C tox inconclusive, PMP22 txn prim inconclusive
CCC(=O)O[C@]1(C(=O)CO)CC[C@H]2[C@@H]3CCC4=CC(=O)CC[C@]4(C)[C@@H]3CC[C@@]21C	none (no result: mTORC1 inh, S16 F2sN tox, p53null 39C tox, p53null 32C tox, PMP22 txn prim)
Cc1ccccc1Nc1c2c(nc3nncn13)CCC2	none
CCOC(=O)c1c(C)c(-c2ccccc2)n(CC(=O)Nc2cc(C)ccc2OC)c1C	PMP22 txn prim 9.5µM | NLuc saturating inactive | NLuc Km counter inactive | FLuc ctr PMP22 inactive | S16 viab conf inactive | PMP22 txn conf inconclusive
Cc1ccc(CCNC(=O)c2ccc(Nc3nc4ccccc4n4nnnc34)cc2)cc1	PMP22 txn prim inconclusive | NLuc saturating inactive | NLuc Km counter inactive | FLuc ctr PMP22 inactive | S16 viab conf 24µM | PMP22 txn conf inconclusive
CCCSc1ncc(Cl)c(C(=O)Nc2ccc(S(=O)(=O)N3CCCCC3C)cc2)n1 (configuration not stated)	S16 F2sN tox inconclusive, PMP22 txn prim 11µM | NLuc saturating inactive | NLuc Km counter inactive | FLuc ctr PMP22 inactive | S16 viab conf inactive | PMP22 txn conf inconclusive
CCOc1ccc(CCNc2ncnc3onc(C)c23)cc1OCC	mTORC1 inh inconclusive, PMP22 txn prim 4.74µM | NLuc saturating inactive | NLuc Km counter inactive | FLuc ctr PMP22 inactive | S16 viab conf inactive | PMP22 txn conf inactive
C[C@H]1[C@@H](OC(=O)CCC(=O)O)O[C@@H]2O[C@@]3(C)CC[C@@H]4[C@H](C)CC[C@@H]1[C@@]24OO3	none (no result: mTORC1 inh, S16 F2sN tox, p53null 39C tox, p53null 32C tox, PMP22 txn prim)
